Data as given in PubChem BioAssay.
Values joined by “and” are separate entries in the source; they are usually repeats but may differ in a detail not shown here. Equal values may be shown once. Records with an inconclusive call do not appear. Active and inactive are the calls of the source.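 How the source made its calls, unless noted: active means thallium flux through the channel raised or lowered by more than 3 SD from vehicle-only wells, actives on both sides; inactive means the rest.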

Legend:
[1] = blockers of polyQ-driven CASP3 activation – cell-based (AID 1583); settings: polyglutamine-induced caspase-3 activation, cell assay; stronger effect = higher value;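 tested at 10 µM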
[2] = yeast 75Q aggregation reduction – 75Q-TubU reporter (AID 1593); settings: Yeast 75Q polyglutamine aggregation reporter
[3] = blockers of cytochrome c efflux from mitochondria – biochemical, purified mitochondria (AID 1603); settings: stronger effect = lower value;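 further: mouse liver mitochondria challenged with calcium chloride; signal normalized to the plate average as 100%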
[4] = polyglutamine aggregate formation blockers (AID 1604); settings: polyglutamine-induced protein aggregation inhibition assay; stronger effect = higher value; tested at 2.5 µM
[5] = glutamate transport activators, MN-1 cells, MN-1 cell line (AID 1612); settings: MN-1 motor neuron cells, stronger effect = higher value;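 further: tested at 1 µM final; 0% = mean of DMSO vehicle wells on each plate; positive means more glutamate uptake than control and negative means less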
[6] = 75Q-TubH aggregate inhibition, S. cerevisiae, yeast (AID 1616); settings: S. cerevisiae 75Q-TubH polyglutamine aggregation suppression; stronger effect = higher value
[7] = viability loss in pontine glioma line – cell-based, SU-DIPG-XXV, MIPE5.0, CellTiter-Glo, qHTS, dose response (AID 1347065; cut-off not given, nearly all actives have AC50 up to about 26 µM;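 further: cells exposed to compound for 48 hours before ATP readout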); settings: CellTiter-Glo ATP luminescence
[8] = JHH-DIPG-1 glioma cell viability, MIPE5.0 library, CellTiter-Glo luminescence, qHTS (AID 1347067; cut-off not given, nearly all actives have AC50 up to about 26 µM;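 further: cells exposed to compound for 48 hours before readout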); settings: JHH-DIPG-1 glioma viability, CellTiter-Glo ATP luminescence
[9] = target: NAD(+) hydrolase SARM1 (Homo sapiens) (UniProt Q6SZW1); experiment: blocking NAD cleavage by SARM1 SAM-TIR – cell lysate, NAD-Glo luminescence (AID 1508614;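 active means compound whose remaining NAD level is above about 45 nM, limit read from the data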); settings: SAM-TIR HEK293T lysate NADase, at 1 µM, stronger effect = higher value
[10] = galactose survival enhancers in mitochondrial complex I cybrids – cell-based, galactose medium, ATP luminescence, primary screen (AID 1645843;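 active means z-score of at least 1.8 in each of two replicates, scored against plate mean and spread of sample wells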;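 further: positive z means more ATP and so rescue of galactose-driven cybrid death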); settings: complex I mutant cybrid cells, 72 h, stronger effect = higher value
R275C/beta4 = experiment: BK channel mutant inhibitors and activators – cell-based, U2OS BacMam, thallium flux, beta subunits, selectivity assay, profiling panel (AID 1259406); settings: U2OS BacMam BK variants, at 30 µM;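 further: initial slope of Thallos dye fluorescence rise after thallium is added; log ratio against the mean of 0.3% DMSO vehicle wells on the same plate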
R275C/Slo1WT/beta2 = experiment: as above; settings: U2OS BacMam BK variants, at 30 µM
[11] = compounds altering viability of human ES cells (AID 493140; call rule not given here;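 further: cells exposed to compounds for four days before counting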); settings: human embryonic stem cell survival screen; stronger effect = higher value
[12] = compounds altering circadian rhythm period length – cell-based, LOPAC library, luminescence reporter (AID 2774; call rule not given here;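 further: values are relative to mean of DMSO wells on each plate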); settings: circadian reporter cells, at 7 µM, actives lie on both sides
[13] = system: Hepatitis C virus NS3 helicase; experiment: blockers of NS3h binding to ssDNA – biochemical, fluorescence polarization, LOPAC1280 library, primary screen (AID 687035; in the data active means inhibition above about 37%); settings: Purified HCV NS3 helicase, Cy5-dT15 ssDNA binding fluorescence polarization; stronger effect = higher value; concentration not given here
[14] = compounds altering Cy5-DNA-NS3h complex signal – biochemical, LOPAC1280, artefact control for HCV NS3 helicase inhibitor project (AID 687037; call rule not given here); settings: Cy5-DNA-NS3h complex fluorescence interference counterscreen
[15] = blockers of cellular phospholipid synthesis – cell-based, LOPAC library, screen 4, primary screen (AID 1347384; call rule not given here); settings: animal cells, phospholipid biosynthesis inhibition screen; at 10 µM
[16] = system: Neuropilin-2 / VEGF-C interaction (human); experiment: small molecules blocking Neuropilin-2/VEGF-C interaction – biochemical, microplate binding format, z-score (AID 743281; call rule not given here); settings: microplate NRP2/VEGF-C binding assay; stronger effect = lower value
[17] = viability loss in pontine glioma line – cell-based, JHH-DIPG-1, MIPE4.0, CellTiter-Glo, qHTS, dose response (AID 1347062; cut-off not given, nearly all actives have AC50 up to about 27 µM); settings: JHH-DIPG-1 viability, CellTiter-Glo ATP luminescence
[18] = growth inhibition of DIPG cells – cell-based, MIPE4.0 library, CellTiter-Glo luminescence, qHTS (AID 1347066; cut-off not given, nearly all actives have AC50 up to about 30 µM;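 further: cells exposed to compound for 48 hours before readout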); settings: SU-DIPG-VI viability, CellTiter-Glo ATP luminescence

Chain of NAD(+) hydrolase SARM1 (Homo sapiens) (Q6SZW1 whole entry, looked up): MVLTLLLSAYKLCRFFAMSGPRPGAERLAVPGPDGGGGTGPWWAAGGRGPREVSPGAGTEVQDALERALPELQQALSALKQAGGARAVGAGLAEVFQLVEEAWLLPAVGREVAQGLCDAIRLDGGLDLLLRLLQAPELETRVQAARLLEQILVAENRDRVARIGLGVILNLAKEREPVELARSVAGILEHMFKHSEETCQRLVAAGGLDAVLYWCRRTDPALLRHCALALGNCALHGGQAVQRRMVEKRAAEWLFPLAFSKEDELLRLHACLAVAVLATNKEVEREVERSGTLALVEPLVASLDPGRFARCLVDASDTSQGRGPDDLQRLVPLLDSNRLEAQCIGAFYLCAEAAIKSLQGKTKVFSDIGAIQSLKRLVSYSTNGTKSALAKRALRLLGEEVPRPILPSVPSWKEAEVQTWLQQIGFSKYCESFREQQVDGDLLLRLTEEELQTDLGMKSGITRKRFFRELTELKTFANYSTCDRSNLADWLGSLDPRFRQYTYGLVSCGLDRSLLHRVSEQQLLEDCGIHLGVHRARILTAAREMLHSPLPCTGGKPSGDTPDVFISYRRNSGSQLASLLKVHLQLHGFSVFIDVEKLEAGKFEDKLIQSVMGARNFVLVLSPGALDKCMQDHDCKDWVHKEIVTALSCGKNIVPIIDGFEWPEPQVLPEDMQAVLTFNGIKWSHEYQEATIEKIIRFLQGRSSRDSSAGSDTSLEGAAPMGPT

## Nc1ncnc2c1ncn2[C@@H]1O[C@H](CO)[C@@H](O)[C@@H]1O
[1]
  inhibition: 13.4%
[2]
  score: 1.04
[3]
  cytochrome c release ratio: 1.16
[4]
  inhibition of aggregation: 56.1%
[5]
  glutamate uptake change: 13.7%
[6]
  aggregation suppression score: 0.666
[7]
  outcome: inactive
[8]
  outcome: inactive
[9]
  remaining NAD: 10 nM (inactive)
[10]
  z-score: -1.35 (inactive) and 1.67 (inactive)
R275C/beta4
  log fold change Tl+ flux: 0.00861 (inactive)
R275C/Slo1WT/beta2
  log fold change Tl+ flux: 0.0175 (inactive)

## C[N+]1(C)CCCC(OC(=O)C(O)(c2ccccc2)c2ccccc2)C1 (stereo not given)
[1]
  inhibition: -22.1%
[2]
  score: 1.26
[3]
  cytochrome c release ratio: 1.17
[4]
  inhibition of aggregation: 55%
[5]
  glutamate uptake change: -13.3%
[6]
  aggregation suppression score: 1.44
[11]
  survival: 8 (inactive)
[9]
  remaining NAD: 10 nM (inactive)
[10]
  z-score: 0.49 (inactive)
R275C/beta4
  log fold change Tl+ flux: 0.0435 (inactive)
R275C/Slo1WT/beta2
  log fold change Tl+ flux: 0.0306 (inactive)

## CNCCC(Oc1ccc(C(F)(F)F)cc1)c1ccccc1 (stereo not given)
[12]
  period change: -0.16 h (inactive)
[11]
  survival: 3.58 (inactive)
[13]
  inhibition: -3% (inactive)
[14]
  fluorescence ratio (interference): 1 (inactive)
[15]
  outcome: inactive
[9]
  remaining NAD: 10 nM (inactive)
R275C/beta4
  log fold change Tl+ flux: 0.301 (active)
R275C/Slo1WT/beta2
  log fold change Tl+ flux: 0.0335 (inactive)

## C[C@H]1COc2c(N3CCN(C)CC3)c(F)cc3c(=O)c(C(=O)O)cn1c23
[16]
  z-score: -0.188 (inactive)
[17]
  outcome: inactive
[7]
  outcome: inactive
[18]
  outcome: inactive
[8]
  outcome: inactive
[9]
  remaining NAD: 10 nM (inactive)
[10]
  z-score: -0.45 (inactive)
R275C/beta4
  log fold change Tl+ flux: -0.0147 (inactive)
R275C/Slo1WT/beta2
  log fold change Tl+ flux: 0.0224 (inactive)

## CC1=C(/C=C/C(C)=C/C=C/C(C)=C\C(=O)O)C(C)(C)CCC1
[12]
  period change: 0.45 h (inactive)
[11]
  survival: 10.8 (inactive) and 52.6 (inactive)
[13]
  inhibition: 1% (inactive)
[14]
  fluorescence ratio (interference): 0.9 (inactive)
[17]
  outcome: inactive
[7]
  AC50: 6.61 µM (active)
[18]
  outcome: inactive
[8]
  outcome: inactive
[15]
  outcome: inactive
[9]
  remaining NAD: 10 nM (inactive)
[10]
  z-score: 1.53 (inactive) and -0.905 (inactive)
R275C/beta4
  log fold change Tl+ flux: 0.00975 (inactive)
R275C/Slo1WT/beta2
  log fold change Tl+ flux: 0.0252 (inactive)

## COc1ccc(C[C@H](N)C(=O)N[C@H]2[C@@H](O)[C@H](n3cnc4c(N(C)C)ncnc43)O[C@@H]2CO)cc1
[9]
  remaining NAD: 10 nM (inactive)
[10]
  z-score: -2.25 (inactive)

## CC[C@H]1OC(=O)[C@H](C)[C@@H](O[C@H]2C[C@@](C)(OC)[C@@H](O)[C@H](C)O2)[C@H](C)[C@@H](O[C@@H]2O[C@H](C)C[C@H](N(C)C)[C@H]2O)[C@](C)(OC)C[C@@H](C)C(=O)[C@H](C)[C@@H](O)[C@]1(C)O
[16]
  z-score: -0.251 (inactive)
[17]
  outcome: inactive
[18]
  outcome: inactive
[9]
  remaining NAD: 10 nM (inactive)
[10]
  z-score: -0.33 (inactive)
R275C/beta4
  log fold change Tl+ flux: -0.0137 (inactive)
R275C/Slo1WT/beta2
  log fold change Tl+ flux: -0.00092 (inactive)

## COc1ccc(/C=C/C(=O)Nc2ccccc2C(=O)O)cc1OC
[12]
  period change: -0.165 h (inactive)
[13]
  inhibition: 1% (inactive)
[14]
  fluorescence ratio (interference): 1 (inactive)
[16]
  z-score: 0.915 (inactive)
[7]
  outcome: inactive
[8]
  outcome: inactive
[15]
  outcome: inactive
[9]
  remaining NAD: 10 nM (inactive)
[10]
  z-score: 1.34 (inactive) and 0.925 (inactive) and 0.79 (inactive)
R275C/beta4
  log fold change Tl+ flux: -0.0078 (inactive)
R275C/Slo1WT/beta2
  log fold change Tl+ flux: 0.0419 (inactive)

## CS(=O)(=O)c1ccc(C2=C(c3ccccc3)C(=O)OC2)cc1
[16]
  z-score: -0.0129 (inactive)
[17]
  outcome: inactive
[7]
  outcome: inactive
[18]
  outcome: inactive
[8]
  outcome: inactive
[9]
  remaining NAD: 10 nM (inactive)
[10]
  z-score: 0.26 (inactive) and 0.525 (inactive)
R275C/beta4
  log fold change Tl+ flux: 0.00682 (inactive)
R275C/Slo1WT/beta2
  log fold change Tl+ flux: 0.00403 (inactive)

## COc1ccc(-c2cc(=O)c3c(OC)c(OC)c(OC)c(OC)c3o2)cc1OC
[16]
  z-score: 0.248 (inactive)
[10]
  z-score: 0.845 (inactive)
R275C/beta4
  log fold change Tl+ flux: -0.242 (active)
R275C/Slo1WT/beta2
  log fold change Tl+ flux: -0.0213 (inactive)

## Cc1occc(=O)c1O
[16]
  z-score: -0.38 (inactive)
[10]
  z-score: 0.51 (inactive)
R275C/beta4
  log fold change Tl+ flux: -0.00174 (inactive)
R275C/Slo1WT/beta2
  log fold change Tl+ flux: 0.0112 (inactive)
